# The source made the active and inactive calls. Unless noted, the rule behind the calls is not given here.
# How the values were obtained:
# [1] = resazurin metabolic signal in HepG2 cells – cell-based, resazurin fluorescence, 24 h, PK04 Diversity Set, profiling panel (AID 1172); conditions: HepG2 viability, higher = more signal
# [2] = budding yeast growth changes without added modifier – OD600, strain BY4716, 24 h, basal condition, primary screen (AID 1173); conditions: S. cerevisiae BY4716 growth, OD600, 24 h; higher = more signal, called active from +8 up or from −8 down
# [3] = viability profiling in MM1S myeloma cells – cell-based, resazurin fluorescence, basal, 24 h, PK04 Diversity Set, profiling panel (AID 1174); conditions: higher = more signal, called active from +8 up or from −8 down;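 note: MM1S multiple myeloma cell line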
# [4] = target: Dihydroorotate dehydrogenase (quinone), mitochondrial (Plasmodium falciparum (isolate 3D7)) (UniProt Q08210); assay: inhibition of P. falciparum DHODH – biochemical, C-terminal His tag, absorbance 600 nm, primary screen (AID 1175); conditions: PfDHODH enzyme, DCIP absorbance 600 nm; higher = more signal, called active from +8 up or from −8 down;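 note: recombinant parasite enzyme with a five histidine tag at its C terminus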
# [5] = inhibition of PAO1 biofilm formation – strain PAO1, LB-PBS medium, absorbance 600 nm, primary screen (AID 1176); conditions: P. aeruginosa PAO1 growth/biofilm, A600, 12 h; higher = more signal
# [6] = growth modulation of vineyard yeast isolate – strain RM11-1a, OD600, basal, 24 h, primary screen (AID 1177);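 note: cultures grown under basal conditions with no added stressor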; conditions: S. cerevisiae RM11-1a growth, OD600, 24 h; higher = more signal, called active from +8 up or from −8 down
# [7] = growth of efflux-deficient E. coli DRC39 – strain DRC39, OD650, 24 h, E. coli filamentation inducers, primary screen (AID 1178);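 note: growth measured as culture turbidity by optical density at 650 nm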; conditions: E. coli DRC39 acrAB, higher = more signal, called active from +8 up or from −8 down
# [8] = growth of efflux-deficient E. coli DRC39 – strain DRC39, OD650, 48 h, E. coli filamentation inducers, primary screen (AID 1179);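 note: screen aims at cell division blockers that make cells filament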; conditions: E. coli DRC39 delta-acrAB growth, higher = more signal, called active from +8 up or from −8 down
# [9] = viability profiling in RPMI8226 myeloma cells – cell-based, resazurin fluorescence, basal, 24 h, PK04 Diversity Set, profiling panel (AID 1180); conditions: higher = more signal;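 note: RPMI8826 multiple myeloma cell line at 5000 cells per well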
# [10] = target: E3 ubiquitin-protein ligase XIAP (Homo sapiens) (UniProt P98170); assay: small molecules binding XIAP protein – biophysical, small-molecule microarray, fluorescence 635 nm, primary screen (AID 1181); conditions: higher = more signal;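 note: score merges 667 nm emission and signal to noise over triplicate slides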
# [11] = tested on: XIP peptide (Xip251-270) binding; assay: XIP fragment 251-270 binding compounds – biochemical, small-molecule microarray, fluorescence 635/667 nm, 0.1 µg/mL protein, primary screen (AID 1182); conditions: fluorescent protein binding, 635 nm, higher = more signal, called active from +8 up or from −8 down
# [12] = tested on: XIP peptide (Xip251-270); assay: compounds binding XIP fragment 251-270 – biochemical, small-molecule microarray, fluorescence 635/667 nm, 0.5 µg/mL protein, primary screen (AID 1183); conditions: fluorescence 635 nm, higher = more signal
# [13] = blood-stage malaria parasite viability loss – strain 3D7, DAPI fluorescence, 100 nL, primary screen (AID 1184);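 note: parasites grown inside human red blood cells in medium with human serum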; conditions: P. falciparum 3D7 growth, 3 d, higher = more signal
# [14] = target: Homeobox protein Hox-A13 (Mus musculus) (UniProt Q62424); assay: disruptors of Hoxa13 oligonucleotide interaction – biochemical, fluorescence polarization, labeled oligonucleotide, primary screen (AID 1185); conditions: Hoxa13:DNA binding, 15 min, higher = more signal, called active from +8 up or from −8 down
# [15] = blockers of DNA damage checkpoint Chk1 activation – imaging, HeLa, hydroxyurea, phospho-Chk1 antibody, percent positive cells, primary screen (AID 1186); conditions: hydroxyurea-induced phospho-Chk1 immunofluorescence imaging, higher = more signal
# [16] = blockers of DNA damage checkpoint Chk1 activation – imaging, HeLa, hydroxyurea, phospho-Chk1 nuclear intensity, primary screen (AID 1187); conditions: hydroxyurea-induced phospho-Chk1 immunofluorescence imaging, higher = more signal
# Sequence of Dihydroorotate dehydrogenase (quinone), mitochondrial (Plasmodium falciparum (isolate 3D7)) (Q08210 whole entry, looked up): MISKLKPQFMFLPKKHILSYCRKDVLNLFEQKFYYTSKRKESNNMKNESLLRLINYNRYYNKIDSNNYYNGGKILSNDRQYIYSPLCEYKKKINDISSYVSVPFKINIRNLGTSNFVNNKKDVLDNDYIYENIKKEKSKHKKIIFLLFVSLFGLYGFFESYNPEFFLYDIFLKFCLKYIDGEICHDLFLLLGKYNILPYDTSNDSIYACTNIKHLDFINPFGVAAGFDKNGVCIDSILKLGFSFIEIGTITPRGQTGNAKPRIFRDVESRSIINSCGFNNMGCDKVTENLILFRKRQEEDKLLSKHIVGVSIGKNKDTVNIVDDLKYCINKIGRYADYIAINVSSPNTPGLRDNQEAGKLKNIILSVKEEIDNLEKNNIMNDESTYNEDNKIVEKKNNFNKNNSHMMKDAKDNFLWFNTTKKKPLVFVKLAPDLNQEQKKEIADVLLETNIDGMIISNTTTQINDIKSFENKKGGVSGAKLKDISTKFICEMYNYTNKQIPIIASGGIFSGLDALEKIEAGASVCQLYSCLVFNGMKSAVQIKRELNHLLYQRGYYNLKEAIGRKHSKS
# Sequence of E3 ubiquitin-protein ligase XIAP (Homo sapiens) (P98170 whole entry, looked up, the tested form may be a part): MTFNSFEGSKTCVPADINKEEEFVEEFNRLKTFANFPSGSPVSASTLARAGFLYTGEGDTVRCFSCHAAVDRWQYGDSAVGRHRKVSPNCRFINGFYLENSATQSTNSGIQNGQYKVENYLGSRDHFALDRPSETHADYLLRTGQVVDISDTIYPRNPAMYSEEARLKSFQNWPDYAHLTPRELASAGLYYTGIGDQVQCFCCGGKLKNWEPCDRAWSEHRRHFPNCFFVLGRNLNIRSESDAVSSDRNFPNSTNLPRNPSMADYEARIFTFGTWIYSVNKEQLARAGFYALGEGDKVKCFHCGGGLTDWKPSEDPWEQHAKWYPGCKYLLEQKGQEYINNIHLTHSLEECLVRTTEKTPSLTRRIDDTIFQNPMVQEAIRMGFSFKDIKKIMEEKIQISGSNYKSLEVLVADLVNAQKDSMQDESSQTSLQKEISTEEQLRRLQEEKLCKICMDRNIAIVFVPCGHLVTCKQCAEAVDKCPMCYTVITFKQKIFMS
# Sequence of Homeobox protein Hox-A13 (Mus musculus) (Q62424 whole entry, looked up): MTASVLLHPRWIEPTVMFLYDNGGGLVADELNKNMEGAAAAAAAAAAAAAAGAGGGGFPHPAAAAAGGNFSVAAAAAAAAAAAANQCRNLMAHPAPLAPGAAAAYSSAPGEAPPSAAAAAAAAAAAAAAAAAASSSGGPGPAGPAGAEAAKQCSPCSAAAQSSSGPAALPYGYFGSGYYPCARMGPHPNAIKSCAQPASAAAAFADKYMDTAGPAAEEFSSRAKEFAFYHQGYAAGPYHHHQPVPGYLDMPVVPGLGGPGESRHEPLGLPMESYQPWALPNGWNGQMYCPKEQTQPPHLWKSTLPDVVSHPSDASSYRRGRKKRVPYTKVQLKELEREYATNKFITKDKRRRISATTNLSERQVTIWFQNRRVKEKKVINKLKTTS
SMILES,z-score [1],z-score [2],z-score [3],composite z-score [4],z-score [5],z-score [6],z-score [7],z-score [8],z-score [9],composite z-score [10],composite z-score [11],composite z-score [12],z-score [13],z-score [14],z-score [15],z-score [16]
C=CC[C@@H]1C=C[C@H](ON=C[C@@H](OC)[C@H](C)C=CCC(=O)OC)[C@@H](CO)O1,-0.266,-0.54 (inactive),-0.709 (inactive),0.217 (inactive),-0.537 (inactive),1.17 (inactive),0.456 (inactive),0.732 (inactive),-0.707,0.32,-0.0604 (inactive),0.168,0.167,-0.413 (inactive),–,–
COCCCNC(=O)[C@@]1(Sc2ccc(C)cc2)CC(=O)N(Cc2ccccc2)[C@@H]1c1ccc(CO)cc1I,0.121,-3.62 (inactive),-2.46 (inactive),-0.666 (inactive),-0.549 (inactive),-1.02 (inactive),0.283 (inactive),0.264 (inactive),-1.78,0.106,-0.453 (inactive),0.423,-0.0893,-2.08 (inactive),0.442 (inactive),1.03 (inactive)
C=CCOC(=O)[C@H]1[C@@H]2C(=O)O[C@@H](c3ccccc3)[C@@H](c3ccccc3)N2[C@@H](c2ccc(OCCOC(=O)[C@H]3C[C@H]4C(=O)N5CCC[C@H]5C(=O)N4[C@H]3c3cccc(OCCO)c3)cc2)[C@]12C(=O)Nc1ccc(I)cc12,0.187,0.0932 (inactive),-0.376 (inactive),-15.3 (active),-0.102 (inactive),-0.442 (inactive),-0.277 (inactive),-0.553 (inactive),0.0614,0.724,2.54 (inactive),0.829,-0.139,-1.27 (inactive),-0.576 (inactive),-0.305 (inactive)
Cc1ccc(S[C@]2(C(=O)NCC(F)(F)F)CC(=O)N(Cc3ccccc3Cl)[C@@H]2c2ccc(CO)cc2I)cc1,0.305,-3.36 (inactive),-3.29 (inactive),-0.148 (inactive),0.0214 (inactive),-0.54 (inactive),0.357 (inactive),0.465 (inactive),-2.02,0.0256,0.292 (inactive),0.426,0.115,-2.61 (inactive),0.395 (inactive),0.92 (inactive)
CC(C)(C)N1CC=CC23O[C@@H]4C=CCCOC(=O)C4[C@H]2C(=O)N(CCCCCO)[C@@H]3C1=O (some centres not stated),-0.214,-0.312 (inactive),0.287 (inactive),-0.16 (inactive),-0.36 (inactive),0.449 (inactive),0.251 (inactive),0.762 (inactive),0.384,0.329,0.615 (inactive),0.12,0.519,-4.56 (inactive),-1.05 (inactive),-1.13 (inactive)
C[N+](C)(C)CCCCCCNC(=O)[C@@H]1C[C@@H]2C(=O)N3CCC[C@H]3C(=O)N2[C@@H]1c1cccc(OCCO)c1,2.14,-0.887 (inactive),0.984 (inactive),-1.83 (inactive),0.808 (inactive),-0.183 (inactive),0.0995 (inactive),-0.514 (inactive),-0.245,-0.0655,-0.113 (inactive),0.697,-0.204,-4.95 (inactive),-0.173 (inactive),-0.0252 (inactive)
COC(=O)C1(C)C=C2C(=C(c3ccccc3)C(=O)C2C)CN1 (configuration not stated),-1.44,0.558 (inactive),-1.71 (inactive),-0.784 (inactive),1.38 (inactive),0.376 (inactive),-0.632 (inactive),-0.348 (inactive),-2.05,0.359,-0.21 (inactive),0.923,-0.0619,-7.29 (inactive),0.74 (inactive),0.84 (inactive)
CN(C)CCCNC(=O)[C@@H]1c2ccccc2C(=O)N(Cc2cc(F)cc(C(F)(F)F)c2)[C@H]1c1ccc(CO)cc1,0.0356,-0.473 (inactive),-0.62 (inactive),0.0999 (inactive),0.348 (inactive),0.0333 (inactive),-0.0392 (inactive),-0.578 (inactive),-0.359,-0.0172,0.782 (inactive),-0.0306,-0.1,-3.29 (inactive),0.241 (inactive),-0.0884 (inactive)
C=CCNC(=O)[C@H]1[C@@H]2C(=O)O[C@@H](c3ccccc3)[C@@H](c3ccccc3)N2[C@@H](c2ccc(O)cc2)[C@]12C(=O)N(C(=O)OCCOC)c1ccc(C#CC3=CCCCC3)cc12,0.467,0.107 (inactive),-0.61 (inactive),-0.629 (inactive),0.858 (inactive),1.01 (inactive),-0.925 (inactive),-0.723 (inactive),-0.205,0.22,0.514 (inactive),0.834,-0.919,-0.216 (inactive),-0.411 (inactive),-0.376 (inactive)

# — PubChem BioAssay
